Our source for the AC50 and outcome values is PubChem BioAssay (EPA / NIEHS).

The source made the active and inactive calls. Rule for the calls: active = hit-call score of the fitted dose curve at least 0.9, where 1 is the maximum; inconclusive = response in the unintended direction; inactive = score below 0.9.

Broadly, the AC50 is the concentration giving half of the maximal activity seen.

Chain of human CYP1A2, CYP1A2 (gene 1544) (P05177 whole entry, looked up): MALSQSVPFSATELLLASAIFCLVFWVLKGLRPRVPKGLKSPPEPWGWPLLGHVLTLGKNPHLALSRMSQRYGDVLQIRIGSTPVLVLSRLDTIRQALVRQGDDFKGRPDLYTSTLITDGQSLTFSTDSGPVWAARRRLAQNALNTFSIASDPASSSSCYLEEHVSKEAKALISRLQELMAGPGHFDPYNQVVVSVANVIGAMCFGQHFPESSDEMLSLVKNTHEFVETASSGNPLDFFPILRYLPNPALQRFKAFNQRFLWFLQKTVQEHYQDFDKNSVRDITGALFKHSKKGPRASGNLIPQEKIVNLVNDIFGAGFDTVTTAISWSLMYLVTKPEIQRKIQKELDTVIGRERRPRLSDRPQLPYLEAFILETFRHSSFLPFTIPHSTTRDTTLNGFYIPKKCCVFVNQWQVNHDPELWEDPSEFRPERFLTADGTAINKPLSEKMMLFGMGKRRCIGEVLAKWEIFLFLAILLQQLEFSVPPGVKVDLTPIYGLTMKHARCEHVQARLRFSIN

The target of the assay is human CYP1A2, CYP1A2 (gene 1544) (UniProt P05177). Nature of the assay: NVS_ADME_hCYP1A2: NovaScreen (NVS) CYP450-related Enzyme Activity (ADME) Assay for human CYP1A2 (AID 2283102).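 For AC50: potency for inhibition since loss of fluorescence marks reduced CYP1A2 activity.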 As for the experimental part:
NVS_ADME_hCYP1A2 is a biochemical, single-readout assay that uses extracted gene-proteins from insect cells in a cell-free assay. Measurements were taken 0.5 hour after chemical dosing in a 96-well plate.NVS_ADME_hCYP1A2 is one of one assay component(s) measured or calculated from the NVS_ADME_hCYP1A2 assay. It is designed to make measurements of enzyme activity, a form of enzyme reporter, as detected with fluorescence intensity signals by Fluorescence technology.Data from the assay component NVS_ADME_hCYP1A2 was analyzed into 1 assay endpoint. This assay endpoint, NVS_ADME_hCYP1A2, was analyzed in the positive analysis fitting direction relative to Acetonitrile as the negative control and baseline of activity. Using a type of enzyme reporter, loss-of-signal activity can be used to understand changes in the enzymatic activity as they relate to the gene CYP1A2. Furthermore, this assay endpoint can be referred to as a primary readout, because this assay has produced multiple assay endpoints where this one serves a enzymatic activity function. To generalize the intended target to other relatable targets, this assay endpoint is annotated to the cyp intended target family, where the subfamily is xenobiotic metabolism.
Binding assays used specific radioligands (tritiated, iodinated) with non-radioactive competitive displacement ligands in agonist or antagonist protocols (as indicated) and various reference compounds and inhibitors to titrate specific binding to receptors and transporters. Most enzyme assays (CYPs, kinases, phosphatases, proteases, HDACs) used recombinant protein and specific substrates (fluorescence mostly, some colorimetric and radioactive) and inhibitors, followed by a biochemical separation of substrate and product. All assays for the biochemical HTS were initially run in duplicate at a single concentration (10 uM for CYP450 assays and 25 uM for all others). […] Each assay was run with positive and negative controls, and concurrent controls on every plate. The follow-up (secondary) screen tested active chemical-pairs in concentration series, as well as a few additional assays not tested in the primary screen, some selected negative inactives, and several cases re-run in the concentration series for confirmatory purposes.
Turning to `CCCCCCCCOC(=O)c1cc(O)c(O)c(O)c1`, the AC50 is 4.26 µM (active).
With `CC1(C)NC(=O)N(c2ccc([N+](=O)[O-])c(C(F)(F)F)c2)C1=O`, the half-maximal activity concentration (AC50) was 5.28 µM (active).
On the same count and under the same terms, the value for `OC12N=C(c3ccccc3)SC1Cc1cc(Cl)ccc12` (stereo unspecified) was 0.814 µM (active); that for `NCc1cccc(C2CCN(C(=O)c3ccc(C#Cc4ccccc4F)o3)CC2)c1` was 6.43 µM (active); that for `Clc1cc(Cl)c2c(c1)N=C1CCCCCN1C2` was 2.34 µM (active).
Take `CCCCOC(=O)c1ccc(O)cc1`: the AC50 is 2.4 µM (active).
In the case of `CCOC(=O)O[C@H](C)OC(=O)c1ccc2c(c1)cc(C(=O)NC1CCN(C(C)C)CC1)n2Cc1cc(-c2ccc(Cl)s2)on1`, the AC50 was 13.7 µM (active).
As for `CN(C)c1ccc(C(=C2C=CC(=[N+](C)C)C=C2)c2ccc(N(C)C)cc2)cc1`, the AC50 was 6.67 µM (active).
With `Cc1c2ccccc2c(C)c2c1ccc1ccccc12`, the AC50 was 4.33 µM (active).
As for `Clc1ccccc1C(c1ccccc1)(c1ccccc1)n1ccnc1`, the outcome was inactive.
`O=C(OCCCCCCOC(=O)c1ccccc1)c1ccccc1`: the AC50 is 5.42 µM (active).
